# The supplement of paper PMC8728848
# This is one part of a sample in which the strongest signals are shown more often than they occur.
# Experiments:
# Assay in all cases: glycan array binding signal (z-score within array); higher = stronger binding
# Conditions in all cases: glycan notation: IUPAC condensed, linker removed
# [1] = biological target: Gal(b1-4)GlcNAc(b1-3)Gal(b1-4)GlcNAc(b1-3)Gal(b1-4)GlcNAc(b1-2)Man(a1-3)[Gal(b1-4)GlcNAc(b1-3)Gal(b1-4)GlcNAc(b1-3)Gal(b1-4)GlcNAc(b1-2)Man(a1-6)]Man(b1-4)GlcNAc(b1-4)[Fuc(a1-6)]GlcNAc
# Procedure, shortened: (§1)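 Columns mapping to the same glycan were averaged after glycan names were converted to IUPAC-condensed notation. The data come from 3228 arrays in the Consortium for Functional Glycomics database, limited to those with an available protein sequence. Binding is reported as a within-array Z-score averaged across arrays of one protein sequence and across linkers.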
# [2] = biological target: Gal(b1-4)GlcNAc(b1-3)Gal(b1-4)GlcNAc(b1-3)Gal(b1-4)GlcNAc(b1-2)[Gal(b1-4)GlcNAc(b1-3)Gal(b1-4)GlcNAc(b1-3)Gal(b1-4)GlcNAc(b1-6)]Man(a1-6)[Gal(b1-4)GlcNAc(b1-3)Gal(b1-4)GlcNAc(b1-3)Gal(b1-4)GlcNAc(b1-2)Man(a1-3)]Man(b1-4)GlcNAc(b1-4)[Fuc(a1-6)]GlcNAc
# Procedure, shortened: as §1
# [3] = biological target: Gal(b1-4)GlcNAc(b1-3)Gal(b1-4)GlcNAc(b1-3)Gal(b1-4)GlcNAc(b1-3)Gal(b1-4)GlcNAc(b1-2)Man(a1-3)[Gal(b1-4)GlcNAc(b1-3)Gal(b1-4)GlcNAc(b1-3)Gal(b1-4)GlcNAc(b1-3)Gal(b1-4)GlcNAc(b1-2)Man(a1-6)]Man(b1-4)GlcNAc(b1-4)GlcNAc
# Procedure, shortened: as §1
# [4] = biological target: Gal(b1-4)GlcNAc(b1-3)Gal(b1-4)GlcNAc(b1-3)Gal(b1-4)GlcNAc(b1-3)Gal(b1-4)GlcNAc(b1-2)[Gal(b1-4)GlcNAc(b1-3)Gal(b1-4)GlcNAc(b1-3)Gal(b1-4)GlcNAc(b1-3)Gal(b1-4)GlcNAc(b1-6)]Man(a1-6)[Gal(b1-4)GlcNAc(b1-3)Gal(b1-4)GlcNAc(b1-3)Gal(b1-4)GlcNAc(b1-3)Gal(b1-4)GlcNAc(b1-2)Man(a1-3)]Man(b1-4)GlcNAc(b1-4)[Fuc(a1-6)]GlcNAc
# Procedure, shortened: as §1
# [5] = biological target: Gal(b1-4)GlcNAc(b1-3)Gal(b1-4)GlcNAc(b1-3)Gal(b1-4)GlcNAc(b1-3)Gal(b1-4)GlcNAc(b1-3)Gal(b1-4)GlcNAc(b1-2)[Gal(b1-4)GlcNAc(b1-3)Gal(b1-4)GlcNAc(b1-3)Gal(b1-4)GlcNAc(b1-3)Gal(b1-4)GlcNAc(b1-3)Gal(b1-4)GlcNAc(b1-6)]Man(a1-6)[Gal(b1-4)GlcNAc(b1-3)Gal(b1-4)GlcNAc(b1-3)Gal(b1-4)GlcNAc(b1-3)Gal(b1-4)GlcNAc(b1-3)Gal(b1-4)GlcNAc(b1-2)Man(a1-3)]Man(b1-4)GlcNAc(b1-4)[Fuc(a1-6)]GlcNAc
# Procedure, shortened: as §1
# [6] = biological target: Gal(b1-4)GlcNAc(b1-6)[Gal(b1-4)GlcNAc(b1-3)]GalNAc
# Procedure, shortened: as §1
# Gal3S(b1-3)GlcNAc = biological target: Gal3S(b1-3)GlcNAc
# Procedure, shortened: as §1
# Gal3S(b1-4)Glc6S = biological target: Gal3S(b1-4)Glc6S
# Procedure, shortened: as §1
# [7] = biological target: Gal3S(b1-4)[Fuc(a1-3)]GlcNAc6S
# Procedure, shortened: as §1
# GalNAc(b1-4)GlcNAc6S = biological target: GalNAc(b1-4)GlcNAc6S
# Procedure, shortened: as §1
# [8] = biological target: GlcNAc(a1-4)Gal(b1-4)GlcNAc(b1-3)Gal(b1-4)GlcNAc(b1-3)Gal(b1-4)GlcNAc
# Procedure, shortened: as §1
# [9] = biological target: GlcNAc(a1-4)Gal(b1-4)GlcNAc(b1-3)Gal(b1-4)[Fuc(a1-3)]GlcNAc(b1-3)Gal(b1-4)[Fuc(a1-3)]GlcNAc
# Procedure, shortened: as §1
# GlcNAc(b1-3)Fuc = biological target: GlcNAc(b1-3)Fuc
# Procedure, shortened: as §1
# [10] = biological target: GlcNAc(b1-3)Gal(b1-4)GlcNAc(b1-3)Gal(b1-4)GlcNAc(b1-2)Man(a1-3)[GlcNAc(b1-3)Gal(b1-4)GlcNAc(b1-3)Gal(b1-4)GlcNAc(b1-2)Man(a1-6)]Man(b1-4)GlcNAc(b1-4)[Fuc(a1-6)]GlcNAc
# Procedure, shortened: as §1
# GlcNAc(b1-3)GalNAc = biological target: GlcNAc(b1-3)GalNAc
# Procedure, shortened: as §1
# [11] = biological target: GlcNAc(b1-3)[GlcNAc(b1-6)]GalNAc
# Procedure, shortened: as §1
# Man(a1-6)Man = biological target: Man(a1-6)Man
# Procedure, shortened: as §1
# [12] = biological target: Neu5Ac(a2-3)Gal(b1-3)[Neu5Ac(a2-3)Gal(b1-4)]GlcNAc
# Procedure, shortened: as §1
# [13] = biological target: Neu5Ac(a2-3)Gal(b1-4)GlcNAc
# Procedure, shortened: as §1
# [14] = biological target: Neu5Ac(a2-3)Gal(b1-4)GlcNAc(b1-3)Gal(b1-4)GlcNAc(b1-2)Man(a1-3)[Neu5Ac(a2-3)Gal(b1-4)GlcNAc(b1-3)Gal(b1-4)GlcNAc(b1-2)Man(a1-6)]Man(b1-4)GlcNAc(b1-4)GlcNAc
# Procedure, shortened: as §1
# [15] = biological target: Neu5Ac(a2-3)Gal(b1-4)[Fuc(a1-3)]GlcNAc(b1-3)Gal(b1-4)[Fuc(a1-3)]GlcNAc(b1-3)Gal(b1-4)[Fuc(a1-3)]GlcNAc
# Procedure, shortened: as §1
# [16] = biological target: Neu5Ac(a2-3)Gal6S(b1-4)GlcNAc
# Procedure, shortened: as §1
# [17] = biological target: Neu5Ac(a2-3)[Neu5Ac(a2-6)]GalNAc
# Procedure, shortened: as §1
# [18] = biological target: Neu5Ac(a2-6)Gal(b1-4)GlcNAc(b1-2)Man(a1-3)[Neu5Ac(a2-3)Gal(b1-4)GlcNAc(b1-2)Man(a1-6)]Man(b1-4)GlcNAc(b1-4)GlcNAc
# Procedure, shortened: as §1
# [19] = biological target: Neu5Ac(a2-6)Gal(b1-4)GlcNAc(b1-3)Gal(b1-4)GlcNAc
# Procedure, shortened: as §1
# [20] = biological target: Neu5Ac(a2-6)Gal(b1-4)GlcNAc(b1-3)Gal(b1-4)GlcNAc(b1-3)[Neu5Ac(a2-6)Gal(b1-4)GlcNAc(b1-3)Gal(b1-4)GlcNAc(b1-6)]GalNAc
# Procedure, shortened: as §1
# [21] = biological target: Neu5Ac(a2-6)Gal(b1-4)GlcNAc(b1-6)[Gal(b1-3)GlcNAc(b1-3)]Gal(b1-4)Glc
# Procedure, shortened: as §1
# [22] = biological target: Neu5Ac(a2-6)GlcNAc(b1-4)GlcNAc
# Procedure, shortened: as §1
# Neu5Ac(a2-8)Neu5Ac = biological target: Neu5Ac(a2-8)Neu5Ac
# Procedure, shortened: as §1
# [23] = biological target: Neu5Ac(a2-8)Neu5Ac(a2-8)Neu5Ac(a2-3)Gal(b1-4)Glc
# Procedure, shortened: as §1
# [24] = biological target: Neu5Ac(a2-8)Neu5Ac(a2-8)Neu5Ac(a2-3)[GalNAc(b1-4)]Gal(b1-4)Glc
# Procedure, shortened: as §1
binder,measurement,setting,value
"Gal 1 (Mus musculus), P16045 (protein) MACGLVASNLNLKPGECLKVRGEVASDAKSFVLNLGKDSNNLCLHFNPRFNAHGDANTIVCNTKEDGTWGTEHREPAFPFQPGSITEVCITFDQADLTIKLPDGHEFKFPNRLNMEAINYMAADGDFKIKCVAFE",glycan array binding signal (z-score),[1],2.53
same,glycan array binding signal (z-score),[2],3.89
same,glycan array binding signal (z-score),[3],2.54
same,glycan array binding signal (z-score),[4],3.42
same,glycan array binding signal (z-score),[5],3.46
same,glycan array binding signal (z-score),[6],-0.011
same,glycan array binding signal (z-score),Gal3S(b1-3)GlcNAc,2.76
same,glycan array binding signal (z-score),Gal3S(b1-4)Glc6S,0.672
same,glycan array binding signal (z-score),[7],2.69
same,glycan array binding signal (z-score),GalNAc(b1-4)GlcNAc6S,-0.452
same,glycan array binding signal (z-score),[8],-0.404
same,glycan array binding signal (z-score),[9],-0.015
same,glycan array binding signal (z-score),GlcNAc(b1-3)Fuc,-0.43
same,glycan array binding signal (z-score),[10],-0.19
same,glycan array binding signal (z-score),GlcNAc(b1-3)GalNAc,-0.094
same,glycan array binding signal (z-score),[11],-0.292
same,glycan array binding signal (z-score),Man(a1-6)Man,0.23
same,glycan array binding signal (z-score),[12],0.068
same,glycan array binding signal (z-score),[13],-0.256
same,glycan array binding signal (z-score),[14],1.31
same,glycan array binding signal (z-score),[15],-0.083
same,glycan array binding signal (z-score),[16],-0.411
same,glycan array binding signal (z-score),[17],-0.3
same,glycan array binding signal (z-score),[18],-0.219
same,glycan array binding signal (z-score),[19],-0.348
same,glycan array binding signal (z-score),[20],1.13
same,glycan array binding signal (z-score),[21],0.027
same,glycan array binding signal (z-score),[22],-0.34
same,glycan array binding signal (z-score),Neu5Ac(a2-8)Neu5Ac,-0.093
same,glycan array binding signal (z-score),[23],-0.347
same,glycan array binding signal (z-score),[24],-0.144
